“And” between values parts separate entries of the source, which are not always exact repeats. Equal values may be shown once. Results filed as inconclusive are left out. The source holds several records for some structures; these can differ, active in one and inactive in another. Values without a mark were called inactive. The source made the active and inactive calls. Calls follow the shape of the dose curve; as a rule, active = well fitted inhibition curve with a large enough effect; inconclusive = small, poorly fitted or top-dose-only effect; inactive = flat fitted curve, though single readings scatter.

One test relates to CRL-7250. The test is described as follows: Cytotoxic Profiling of Annotated Libraries Using Quantitative High-Throughput Screening (AID 1296008). Also: potency is read from the fitted curve at half-maximal effect. As to max response: % is scaled to controls: 0 for no effect and ±100 for the full control effect. The conditions noted are these: Five cell lines viability, CellTiter-Glo ATP luminescence, 48-72 h; max response: stronger effect = lower value. The essentials:
(§1)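 Compounds were pin-transferred onto cells and incubated 48 or 72 hr at 37 degree Celsius, 95% humidity. CellTiter-Glo was added, plates sat 10 min at room temperature, then ATP-coupled luminescence was imaged as the viability read-out.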

Test [1] deals with HaCat. The test is described as above. The conditions noted are these: Five cell lines viability, CellTiter-Glo ATP luminescence, 48-72 h; max response: stronger effect = lower value. In short, it runs like this: as §1
On the technique in general: ATP-based viability assays read luminescence as a measure of living cells.

In a further test the test system is KB-3-1. The test is described as above. The conditions noted are these: Five cell lines viability, CellTiter-Glo ATP luminescence, 48-72 h; max response: stronger effect = lower value. In short, it runs like this: as §1
Another test concerns NIH3T3. Described as above. To be noted: Five cell lines viability, CellTiter-Glo ATP luminescence, 48-72 h; max response: stronger effect = lower value. In short, it runs like this: as §1
Test [2] relates to HACAT. The test is described as follows: qHTS assay to identify novel small-molecules to repurpose for Merkel cell carcinoma treatment (AID 1296009). To be noted: MCC and control cell lines, CellTiter-Glo viability, 72 h; at 44.8 µM (top of the series) unless noted. In short, it runs like this:
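Viability readout: ATP luminescence (CellTiter-Glo) after 72 hr drug exposure at 37 degree celsius. Dose-response format was 8 points for NPC and 11 points for MIPE; data normalized to in-plate controls.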
Also: nearly all actives have a fitted effect of over 60% in size.

As for `OC[C@H]1O[C@@H](O[C@H]2[C@@H](O)[C@@](O)(CO)O[C@@H]2CO)[C@H](O)[C@@H](O)[C@@H]1O`, the max response was -0.0942% with CRL-7250, 1.22% in the test on HaCat [1], -0.101% in the test with KB-3-1 and 2.52% with NIH3T3.
`O=C1Nc2ccc(I)cc2C1=Cc1cc(Br)c(O)c(Br)c1`: the outcome with CRL-7250 was inactive. Moreover, the max response in the test with HaCat [1] is 4.95%; with KB-3-1, 8.65%; with NIH3T3, -9.84%.
Turning to `CC(C)c1onc(-c2c(Cl)cccc2Cl)c1COc1ccc(C=Cc2cccc(C(=O)O)c2)c(Cl)c1`, the max response in the test with CRL-7250 is -1.7%; in the test on HaCat [1], -7.35%; with KB-3-1 it was 6.78%; in the test on NIH3T3 it was 4.7%.
With `CO[C@H]1/C=C\O[C@@]2(C)Oc3c(C)c(O)c4c(O)c(c5c(nc6cc(C)ccn65)c4c3C2=O)NC(=O)C(C)=CC=C[C@H](C)[C@H](O)[C@@H](C)[C@@H](O)[C@@H](C)[C@H](OC(C)=O)[C@H]1C`, the max response with CRL-7250 is 3.34%; with HaCat [1], -2.46%; in the test on KB-3-1, -2.96%; in the test with NIH3T3, -4.51%.
In the same order, the values of `CC[C@H](C=C[C@@H](C)[C@H]1CC[C@H]2[C@@H]3CC=C4C[C@@H](O)CC[C@]4(C)[C@@H]3CC[C@]12C)C(C)C` are -16.3%, -3.88%, 2.61% and 3.97%.
Turning to `Oc1ccc(C=Cc2cc(O)cc(O)c2)cc1`, the max response in the test with CRL-7250 is -12.2%; in the test on HaCat [1], -24.3%; with KB-3-1, -2.23%.
On to `CN(C)c1ccc(-c2nc3ncc(Cl)c(N4CCN(CC(=O)Nc5nccs5)CC4)c3[nH]2)cc1`, for which the max response with CRL-7250 is -24%. For the same compound, the call in the test on HaCat [1] was inactive. Besides, in the test on KB-3-1, the Potency was 2 µM (active) and the call was inactive. Besides, in the test with HACAT [2], the outcome is “inactive [at 17.4 µM]”.
As to `COc1cc2c(cc1OC)[C@@H]1Cc3ccc(OC)c(OC)c3CN1CC2`, the max response in the test on CRL-7250 was -7.12%; in the test with HaCat [1], -3.71%; in the test on KB-3-1 it was -25.3%; in the test with NIH3T3, -3.25%.
Regarding `CC(C)Oc1cc(Nc2nc(N[C@@H](C)c3ccc(F)cn3)ncc2Cl)[nH]n1`, the values for the Potency with CRL-7250, in the test with KB-3-1 and in the test with NIH3T3 were 2.64 µM (active), 10.5 µM (active) and 5.26 µM (active), respectively. In the test with HaCat [1], the max response is -29.2%.
Regarding `CNC(=O)c1cc(COc2nnc(Nc3ccc(Cl)cc3)c3ccoc23)ccn1`, the max response in the test on CRL-7250 is -22.5%; in the test with HaCat [1] it was 1.3%; in the test on KB-3-1, -2.71%; in the test with NIH3T3 it was -16.8%.
With `CO[C@@H]1C(N(C)C(=O)c2ccccc2)C[C@H]2O[C@]1(C)n1c3ccccc3c3c4c(c5c6ccccc6n2c5c31)C(=O)NC4=O` (some centres undefined), the Potency was 6.62 µM (active) in the test with CRL-7250, 9.35 µM (active) with HaCat [1] and 10.5 µM (active) in the test on KB-3-1.
For `CN1c2ccccc2C(=O)N2CCc3c([nH]c4ccccc34)C21` (centres undefined), the max response with CRL-7250 was 4.95%; in the test with HaCat [1], -3.12%; in the test with KB-3-1 it was 1.03%; in the test with NIH3T3, -8.68%. In addition, the Potency in the test on KB-3-1 was 5.17 µM (active).
As to `CNC(=O)c1ccc2c(C(=Nc3cccc(CN(C)C)c3)c3ccccc3)c(O)[nH]c2c1`, the max response was -0.775% and -15% in the test on CRL-7250; 0.629% in the test on HaCat [1]. Besides, the result with HaCat [1], in the test on KB-3-1 and in the test with HACAT [2] was inactive. In addition, in the test on NIH3T3, the Potency was 16.6 µM (active) and 8.2 µM (active).
As for `COc1ccc(-c2ccc3ncc4c(c3c2)n(-c2ccc(N3CCNCC3)c(C(F)(F)F)c2)c(=O)n4C)cn1`, in the test on CRL-7250, the max response is -103%. In addition, the Potency in the test on HaCat [1] is 3.7 nM (active) and 58 nM (active); in the test with KB-3-1, 16.6 nM (active) and 41.1 nM (active); in the test with NIH3T3, 0.0053 µM (active).
Regarding `Cc1cc(CS(=O)(=O)c2ccccc2)cc(OCc2ccc(CN3CCC[C@H]3CO)cc2)c1`, the Potency was 1.32 µM (active) with CRL-7250, 1.48 µM (active) in the test with HaCat [1], 3.72 µM (active) in the test with KB-3-1 and 2.96 µM (active) in the test on NIH3T3.
On to `C[C@@]1(C(=O)Nc2ccc(F)nc2)CCCN1c1nc(Nc2cc(C3CC3)[nH]n2)c2cccn2n1`, for which the Potency in the test with CRL-7250 was 11.8 µM (active) and 11.6 µM (active). The values for the max response with HaCat [1] and in the test on KB-3-1 were -23.7% and -30.1%, respectively.
Take `CSc1cccc(Nc2ncc3cc(-c4c(Cl)cccc4Cl)c(=O)n(C)c3n2)c1`: the Potency in the test with CRL-7250 was 0.235 µM (active); in the test with NIH3T3 it was 0.332 µM (active). Besides, the figures for the max response in the test with HaCat [1] and with KB-3-1 were -17.3% and 7.1%, respectively.
As for `CC(=O)O[C@]1(C(C)=O)CC[C@H]2[C@@H]3C=C(Cl)C4=CC(=O)[C@@H]5C[C@H]5[C@]4(C)[C@@H]3CC[C@@]21C`, the call with CRL-7250, with KB-3-1 and with NIH3T3 was inactive. In the test with HaCat [1], the max response is -0.438%.
For `COc1cc(CNC(=O)CCCCC=CC(C)C)ccc1O`, the max response with CRL-7250 was -19.8%; in the test on HaCat [1], 3.92%; with KB-3-1 it was -24.7%. Also, the Potency in the test with NIH3T3 was 10.5 µM (active).
Regarding `CN[C@@H](C)[C@H]1[C@H](O)C[C@@]2(C)[C@@H]3CC[C@H]4C(C)(C)[C@@H](NC)CC[C@@]45C[C@@]35CC[C@]12C`, the max response was -4.48% and 3.02% with CRL-7250; -3.67% with HaCat [1]; 4.02% with KB-3-1. Further, the call with HaCat [1], with KB-3-1 and in the test on NIH3T3 was inactive. In addition, in the test on HACAT [2], the outcome is “inactive [at 9.27 µM]”.

The values above are taken from PubChem BioAssay (NCATS).
